# Experimental data published in PubChem BioAssay.
# Values joined by “and” are separate entries in the source; they are usually repeats but may differ in a detail not shown here. Identical values can stand only once. Active and inactive are the calls of the source. Cut-off read from the data, not from the text of the source, unless noted: active = inhibition above about 80%; inactive = the rest.
# Tests used:
# [1] = viability loss with induced miR-34 in A549 – imaging, A549 dox-inducible miR-34, nuclei and caspase counts, primary screen (AID 1347080;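 active = compounds whose cell count with miR-34 switched on is under 0.7 times the count with it off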); conditions: A549 miR-34 inducible, Hoechst nuclei count, 48 h
# [2] = MELAS cybrid and Rieske KO viability enhancers – cell-based, MELAS cybrids, Rieske KO mouse fibroblasts, CellTiter-Glo, primary screen (AID 1508586;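 active = mean z-score across replicates of 1.96 or higher in either the MELAS or the Rieske mutant cell line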;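 note: z relative to plate mean and SD of compound and empty wells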); conditions: low glucose
# [3] = growth inhibition, single agent or in combination, cell-based, chromothripsis tumors, cisplatin or BGB combos (AID 1671449); conditions: LFS_MB_P medulloblastoma cells;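 note: cells exposed for 96 hours; 0% = vehicle DMSO and 100% = killing by high DMSO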
# [4] = growth inhibition, single agent and combos, cell-based, chromothripsis tumors, cisplatin or BGB combos (AID 1671450); conditions: HDN33 neuroblastoma cells, stronger effect = higher value;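 note: cells exposed to compound for four days; 0% = vehicle DMSO and 100% = cell killing by high DMSO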
# [5] = growth inhibition, single agents and combos, ICB984, cell-based, cisplatin or BGB combos, synergistic combos for chromothripsis tumors (AID 1671451; call rule not given here;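 note: cells exposed for 96 hours before readout; 0% = vehicle DMSO and 100% = killing by high DMSO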); conditions: ICB984 medulloblastoma cells, drug combinations, stronger effect = higher value
# [6] = growth inhibition, single agents and combos, LFS_MB_1R, cell-based, cisplatin or BGB combos, synergistic combos for chromothripsis tumors (AID 1671452); conditions: LFS_MB_1R medulloblastoma cells, stronger effect = higher value;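 note: cells exposed for 96 hours before readout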
# [7] = growth inhibition, single agents and combos, HTB85, cell-based, BGB or cisplatin IC20 combos, synergistic combos for chromothripsis tumors (AID 1671453); conditions: HTB85 osteosarcoma cells, drug combinations, stronger effect = higher value;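 note: cells exposed for 96 hours before readout; 0% = vehicle DMSO and 100% = high DMSO killing control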
# [8] = growth inhibition, single agents and combos, CRL2098, cell-based, BGB or cisplatin IC20 combos, synergistic combos for chromothripsis tumors (AID 1671454); conditions: CRL2098 osteosarcoma cells, drug combinations, stronger effect = higher value;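 note: cells exposed for 96 h before readout; 0% = vehicle DMSO and 100% = killing by high DMSO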
# [9] = growth inhibition, single agents and combos, HD-MB03, cell-based, BGB or cisplatin IC20 combos, synergistic combos for chromothripsis tumors (AID 1671455; in the data active = inhibition above about 83%;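 note: 0% = vehicle DMSO and 100% = high DMSO as cytotoxic control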); conditions: HD-MB03 medulloblastoma cells, stronger effect = higher value
# [10] = growth inhibition, single agents and combos, UWB1.289, cell-based, BGB or cisplatin combos, synergistic combos for chromothripsis tumors (AID 1671456); conditions: UWB1.289 ovarian carcinoma cells, stronger effect = higher value;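 note: cells exposed to compound for four days; 0% = vehicle DMSO and 100% = killing by high DMSO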
# [11] = growth inhibition, single agents and combos, LFS_MB_2R, cell-based, cisplatin combos, synergistic combos for chromothripsis tumors (AID 1671457); conditions: LFS_MB_2R medulloblastoma cells, stronger effect = higher value;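 note: cells exposed to compound for four days before readout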
# [12] = growth inhibition, MDA-MB-436, cell-based, BGB or cisplatin combos, synergistic combos for chromothripsis tumors (AID 1671458; call rule not given here;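 note: cells exposed for 96 hours; 0% = vehicle DMSO and 100% = killing by high DMSO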); conditions: MDA-MB-436 breast carcinoma growth inhibition, drug combinations, stronger effect = higher value
# [13] = UWB1.289_BRCA1 ovarian cancer growth, cell-based, BGB or cisplatin combinations (AID 1671459); conditions: UWB1.289 BRCA1 ovarian carcinoma, drug combinations, stronger effect = higher value
# [14] = drug combination toxicity in non-malignant astrocytes – cell-based, BGB or cisplatin IC20 combos, cytotoxicity control for chromothriptic childhood tumor combination screen (AID 1671460); conditions: Human astrocytes, viability inhibition, drug combinations, at 0.5 µM, stronger effect = higher value;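 note: cells exposed to compounds for 96 hours before viability readout; 0% = vehicle and 100% = killing control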
# [15] = BT084 cell growth, single and combined drugs, ICGC_MB145, cisplatin and BGB IC40 combos (AID 1671461); conditions: BT084 medulloblastoma cells, drug combinations, stronger effect = higher value;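 note: cells exposed to drugs for 96 hours; 0% = vehicle DMSO and 100% = high DMSO full killing control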
# [16] = RCMB18 cell growth, single agent and combined, cisplatin and BGB IC40 combos (AID 1671462); conditions: RCMB18 medulloblastoma cells, stronger effect = higher value;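 note: cells exposed to compound for four days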
# [17] = CRL1545 cell growth, single agent and combined, cisplatin and BGB IC20 combos (AID 1671464); conditions: CRL1545 osteosarcoma cells, stronger effect = higher value;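 note: cells exposed to compound for 96 hours before readout; 0% = vehicle DMSO and 100% = high DMSO killing control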
# [18] = compounds altering viability of human ES cells (AID 493140; call rule not given here;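 note: cells exposed to compounds for four days before counting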); conditions: human embryonic stem cell survival screen; stronger effect = higher value
# [19] = P. berghei load reduction in hepatocytes – cell-based, HepG2, luciferase luminescence, HepG2 viability, primary screen (AID 624349; in the data active = parasite load remaining mostly below about 12%, no sharp cut-off; inactive = mostly above about 10%;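 note: 100% = mean of DMSO negative control wells on the same plate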); conditions: P. berghei liver stage in HepG2, luciferase luminescence, concentration not given here; parasite load remaining: stronger effect = lower value; viability: measured here: HepG2 viability without parasites
# [20] = stronger effect = lower value, cell number ratio, induced over uninduced
# [21] = measured here: relative caspase fold change +Dox/-Dox
# [22] = measured here: total cells with miR-34 induction, stronger effect = lower value
# [23] = measured here: total cells without miR-34 induction
# [24] = MELAS cybrid survival, CellTiter-Glo 48 h, stronger effect = higher value
# [25] = Rieske KO mouse fibroblast survival, CellTiter-Glo 72 h
# [26] = measured here: combination with BGB IC40, at 0.05 µM
# [27] = measured here: with BGB IC20 combination, at 0.5 µM
# [28] = measured here: with cisplatin IC20 combination, at 0.5 µM
# [29] = measured here: combination with cisplatin, at 0.5 µM
# [30] = measured here: combination with cisplatin, at 5 µM
compound,measurement,setting,value
O=C(O)c1cc2cccc([N+](=O)[O-])c2[nH]1,fold change,[1]; [20],0.946 (inactive)
same,fold change,[1]; [21],0.523
same,cell count,[1]; [22],8560
same,cell count,[1]; [23],9040
same,z-score,[2]; [24],-0.36 (inactive)
same,z-score,[2]; [25],0.315
same,inhibition,"[3]; at 0.5 µM, stronger effect = higher value",-23.9% (inactive)
same,inhibition,"[3]; measured here: combination with BGB IC20, at 0.005 µM",-6.46%
same,inhibition,"[3]; measured here: combination with BGB IC40, at 0.005 µM",-31.7%
same,inhibition,[3]; [26],-15.1%
same,inhibition,"[3]; measured here: combination with cisplatin, at 0.5 µM, stronger effect = higher value",-30%
same,inhibition,"[3]; measured here: combination with cisplatin, at 5 µM, stronger effect = higher value",-50.9%
same,inhibition,"[4]; BGB combo, at 5 µM",-9.55%
same,inhibition,[4]; at 0.5 µM,-19.2% (inactive)
same,inhibition,"[4]; cisplatin combo, at 5 µM",-1.64%
same,inhibition,[4]; [27],-22.3%
same,inhibition,[4]; [28],-18.1%
same,inhibition,"[4]; single agent, at 5 µM",-9.97%
same,inhibition,"[5]; BGB IC20 combo, at 0.005 µM",-35.7%
same,inhibition,"[5]; BGB IC40 combo, at 0.005 µM",-62.5%
same,inhibition,"[5]; BGB IC40 combo, at 0.05 µM",-61%
same,inhibition,[5]; at 0.5 µM,-39.2% (inactive)
same,inhibition,"[5]; cisplatin combo, at 0.05 µM",-67.4%
same,inhibition,"[5]; cisplatin combo, at 0.5 µM",-58.3%
same,inhibition,"[5]; cisplatin combo, at 5 µM",-47.8%
same,inhibition,"[5]; measured here: 5 uM single agent, at 5 µM",-25.3%
same,inhibition,[6]; at 0.5 µM,-25.3% (inactive)
same,inhibition,[6]; [26],-24.6%
same,inhibition,[6]; [29],-18.7%
same,inhibition,[6]; [30],-30.6%
same,inhibition,[7]; at 0.5 µM,-15.9% (inactive)
same,inhibition,"[7]; measured here: with BGB IC20, at 0.5 µM",-41.2%
same,inhibition,"[7]; measured here: with BGB IC20, at 5 µM",-22.3%
same,inhibition,"[7]; measured here: with cisplatin IC20, at 0.5 µM",-7.91%
same,inhibition,"[7]; measured here: with cisplatin IC20, at 5 µM",-2.59%
same,inhibition,"[7]; single agent, at 5 µM",-17.2%
same,inhibition,[8]; at 0.5 µM,-68.3% (inactive)
same,inhibition,"[8]; measured here: combination with BGB at IC20, at 0.5 µM",-23.9%
same,inhibition,"[8]; measured here: combination with cisplatin at IC20, at 0.5 µM",-78.8%
same,inhibition,[9]; at 0.5 µM,-5.12% (inactive)
same,inhibition,"[9]; measured here: combo with BGB at IC20, at 0.5 µM",-8.83%
same,inhibition,"[9]; measured here: combo with cisplatin at IC20, at 0.5 µM",1.4%
same,inhibition,[10]; at 0.5 µM,-15.9% (inactive)
same,inhibition,"[10]; measured here: inhibition with BGB combination, at 0.05 µM",-35.8%
same,inhibition,"[10]; measured here: inhibition with cisplatin combination, at 0.05 µM",40%
same,inhibition,[11]; at 0.5 µM,-32% (inactive)
same,inhibition,[11]; [29],-28.5%
same,inhibition,[11]; [30],-29.3%
same,inhibition,[12]; at 0.5 µM,-23.3% (inactive)
same,inhibition,"[12]; measured here: BGB combination, at 0.5 µM",-25%
same,inhibition,"[12]; measured here: BGB combination, at 5 µM",-42.9%
same,inhibition,"[12]; measured here: cisplatin combination, at 0.5 µM",-25.6%
same,inhibition,"[12]; measured here: cisplatin combination, at 5 µM",-40.6%
same,inhibition,"[13]; BGB combination, concentration series, at 5 µM",-18.8%
same,inhibition,[13]; at 0.5 µM,-21.8% (inactive)
same,inhibition,"[13]; cisplatin combination, concentration series, at 5 µM",-8.12%
same,inhibition,[14],-16% (inactive)
same,inhibition,[14]; measured here: combo with BGB IC20,-13.8%
same,inhibition,[14]; measured here: combo with cisplatin IC20,-5.7%
same,inhibition,[15]; at 0.5 µM,-15.5% (inactive)
same,inhibition,"[15]; cisplatin combination, at 0.5 µM",-11.3%
same,inhibition,"[15]; cisplatin combination, at 5 µM",-2.07%
same,inhibition,"[15]; measured here: BGB IC40 combination 0.05 uM, at 0.05 µM",-9.88%
same,inhibition,"[15]; single agent, at 5 µM",-23.7%
same,inhibition,[16]; at 0.5 µM,-11.6% (inactive)
same,inhibition,"[16]; cisplatin combo, at 5 µM",27.1%
same,inhibition,"[16]; measured here: BGB IC40 combination, at 0.05 µM",-14.6%
same,inhibition,[16]; [29],5.09%
same,inhibition,"[16]; single agent, at 5 µM",-41.3%
same,inhibition,[17]; at 0.5 µM,-22.4% (inactive)
same,inhibition,[17]; [27],-10%
same,inhibition,[17]; [28],-28.5%
same,inhibition,"[17]; single agent, at 0.05 µM",22.7%
same,inhibition,"[17]; single agent, at 5 µM",-25.9%
O=C1NCCN1c1ncc([N+](=O)[O-])s1,survival,[18],3.92 (inactive)
same,parasite load remaining,[19],95% (inactive) and 83.2% (inactive)
same,viability,[19],122% and 79.5%
same,fold change,[1]; [20],0.899 (inactive)
same,fold change,[1]; [21],1.68
same,cell count,[1]; [22],8920
same,cell count,[1]; [23],9920
same,z-score,[2]; [24],0.58 (inactive)
same,z-score,[2]; [25],-0.169
CNc1ncnc2c1ncn2[C@@H]1O[C@H](CO)[C@@H](O)[C@H]1O,survival,[18],5.42 (inactive)
same,parasite load remaining,[19],23.9% (inactive) and 70.7% (inactive)
same,viability,[19],132% and 78.2%
same,fold change,[1]; [20],0.829 (inactive)
same,fold change,[1]; [21],1.48
same,cell count,[1]; [22],7800
same,cell count,[1]; [23],9420
same,z-score,[2]; [24],0.118 (inactive)
same,z-score,[2]; [25],-0.237
C[C@@H]1C[C@H]2[C@@H]3C[C@H](F)C4=CC(=O)C=C[C@]4(C)[C@@]3(Cl)[C@@H](O)C[C@]2(C)[C@H]1C(=O)COC(=O)C(C)(C)C,survival,[18],4.25 (inactive)
same,parasite load remaining,[19],85.6% (inactive)
same,viability,[19],86.4%
same,fold change,[1]; [20],0.917 (inactive)
same,fold change,[1]; [21],0.704
same,cell count,[1]; [22],6960
same,cell count,[1]; [23],7580
same,z-score,[2]; [24],-0.991 (inactive)
same,z-score,[2]; [25],-0.15
